High-throughput results deposited in PubChem by The Scripps Research Institute Molecular Screening Center.
Sampled rows, rich in hits. Any-hit rate of the full collection: about 4.8%.
DAX1 inh-1: DAX1 (NR0B1) inhibitors, primary screen, cell-based, HEK293, Gal4-DAX1, luciferase luminescence | Nuclear receptor subfamily 0 group B member 1 (Homo sapiens), P51843 | HEK293 Gal4-DAX1 luciferase reporter | inhibition, % at 6.75 µM | hit rate 0.99% among 340,000 | AID 504766, 2011;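 active means inhibition above the mean over all tested compounds plus 3 SD, cut at about 4.2% in these data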;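 further: 0% = DAX1-transfected cells with DMSO and 100% = empty-vector control cells with DMSO; inhibition shows as a rise in luminescence from relieved DAX1 repression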
hcDAF-12 act: H. contortus DAF-12 nuclear receptor activators, primary screen, cell-based, luminescence, HEK293, lit1-tk-luc reporter. HEK293 hcDAF-12 lit1-tk-luc reporter; 0% DMSO, 100% Δ7-dafachronic acid. activation, % at 6.8 µM. hit rate 1.4% among 370,000;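 active means activation above the mean of all tested compounds plus 3 SD, cut at about 5.5% in these data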;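 further: 100% = response to 3 µM Δ7-dafachronic acid high control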
SMARCA2 act: SMARCA2 (BRM) function activators, primary screen, cell-based, luminescence, high throughput | MG213 cells, MMTV-luciferase reporter, dexamethasone, overnight | activation, % at 9.1 µM | hit rate 1% among 370,000 | AID 652017, 2013; in the data active means activation above about 7.8%;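 further: 0% = vehicle wells and 100% = reference activator wells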
ssDAF-12 act: S. stercoralis DAF-12 nuclear receptor activators, primary screen, cell-based, luminescence, HEK293, GRIP1 co-expression, lit1-tk-luc | Nuclear hormone receptor DAF-12 (Strongyloides stercoralis) | HEK293 ssDAF-12/GRIP1 lit1-tk-luc reporter; % of 3 µM dafachronic acid response | activation, % at 6.8 µM | hit rate 1% among 370,000 | AID 652126, 2013;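 active means activation above the mean over all tested compounds plus 3 SD, cut at about 0.9% in these data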;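 further: 0% = DMSO-only wells and 100% = 3 µM delta7-dafachronic acid wells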
DAX1 inh-2: DAX1 (NR0B1) inhibitors on StAR promoter, primary screen, cell-based, luminescence, SF-1 (NR5A1), full-length DAX-1; HEK293T StAR-luciferase reporter, SF-1/DAX-1 repression relief; inhibition, % at 6.8 µM; hit rate 1.1% among 370,000;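 active means inhibition above the mean over all tested compounds plus 3 SD, cut at about 3.6% in these data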;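 further: 0% = DAX-1 cells with DMSO and 100% = cells lacking DAX-1 with DMSO; higher inhibition means more luminescence from relief of DAX-1 repression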
hgDAF12 agonist: H. glycines DAF-12 receptor agonists, primary screen, cell-based, luminescence, HEK293, GAL4 fusion, UAS-luciferase; HEK293 GAL4-hgDAF12 UAS-luciferase reporter, agonist luminescence; normalized to butyrate control; activation, % at 6.8 µM; Nuclear hormone receptor DAF-12 (Heterodera glycines), GAL4 fusion; hit rate 1.8% among 370,000;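 active means activation above a cutoff set at the mean of all screened compounds plus 3 SD, cut at about 10% in these data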;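 further: 0% = DMSO wells and 100% = sodium butyrate wells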
DAX1 inh confirm: DAX1 (NR0B1) inhibitors relieving SF-1 repression, confirmation, cell-based, luminescence, HEK293T, full-length DAX-1, SF-1 activated StAR promoter. shares compounds with DAX1 inh-2. HEK293T StAR-promoter luciferase reporter, SF-1/DAX-1 repression. inhibition, % at 6.8 µM. hit rate 87% among 2,400. AID 652134, 2013;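 active means inhibition above the average of every tested compound plus 3 SD, cut at about 3.8% in these data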;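 further: 0% = DAX-1 cells with DMSO and 100% = no DAX-1 control cells with DMSO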
Target sequence (P51843 whole entry, looked up): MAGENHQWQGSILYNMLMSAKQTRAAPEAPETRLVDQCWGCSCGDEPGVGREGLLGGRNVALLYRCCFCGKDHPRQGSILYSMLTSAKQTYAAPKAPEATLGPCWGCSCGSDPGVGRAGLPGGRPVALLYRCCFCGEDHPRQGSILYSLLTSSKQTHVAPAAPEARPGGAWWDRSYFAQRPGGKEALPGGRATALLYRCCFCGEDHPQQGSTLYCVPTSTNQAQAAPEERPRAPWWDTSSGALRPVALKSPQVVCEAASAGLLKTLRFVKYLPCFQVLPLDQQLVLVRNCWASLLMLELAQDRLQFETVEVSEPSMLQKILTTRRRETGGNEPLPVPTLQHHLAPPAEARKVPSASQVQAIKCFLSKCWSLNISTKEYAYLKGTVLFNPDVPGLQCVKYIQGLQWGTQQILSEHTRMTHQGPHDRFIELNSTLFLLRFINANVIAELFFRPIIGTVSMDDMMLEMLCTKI
SF1 mutant ctr: StAR reporter signal changes without DAX1, counter-screen for DAX1 inhibitor project, cell-based, luminescence, AF-2 mutant SF-1, transactivation; shares compounds with DAX1 inh-2; HEK293 StAR-luciferase, SF-1 AF2 mutant; inhibition, % at 6.8 µM; hit rate 78% among 2,400; AID 652136, 2013;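 active means inhibition above the mean of all tested compounds plus 3 SD, cut at about 3% in these data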;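 further: 0% = DAX-1 transfected cells with DMSO and 100% = cells without DAX-1 with DMSO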
SMARCA2 conf: SMARCA2 (BRM) function activators, confirmation, cell-based, luminescence, triplicate; shares compounds with SMARCA2 act; activation, % at 9.1 µM; hit rate 30% among 3,500; MG213 cells, MMTV-luciferase with dexamethasone, overnight; MG213 cells expressing E1A, Rb sequestered; DMSO wells 0%, reference activator 100%; AID 652260, 2013;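 active means activation above its plate's cutoff, the mean activation of tested wells plus 3 SD, cut at about 7.9% in these data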
VP16 Luc act: GAL4-VP16 luciferase reporter activation, counter-screen for SMARCA2 (BRM) activator project, cell-based, pG5luc, luminescence, high throughput; shares compounds with SMARCA2 act; HEK293 GAL4-VP16 pG5luc reporter; scaled: DMSO wells 0%, SAHA wells 100%; activation, % at 9.1 µM; hit rate 41% among 3,500;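 active means activation above the solvent-only control well mean plus 3 SD, averaged across control plates, cut at about 5.2% in these data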
LXR ag: LXR agonists, Gal4 luciferase reporter, confirmation, counter-screen for hcDAF-12 agonist project, cell-based, luminescence, HEK293, H. contortus campaign; 3,400 tested, under 10 active; activation, % at 6.8 µM; HEK293 Gal4-LXR tk-luc reporter, 24 h; normalized: DMSO 0%, positive control 100%; shares compounds with hcDAF-12 act;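 active means mean percent activation of the reporter above a cutoff set as the average over tested compounds plus their standard deviation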
hcDAF12 conf: H. contortus DAF-12 receptor agonists, confirmation, cell-based, luminescence, HEK293, lit1-tk-luc, triplicate. shares compounds with hcDAF-12 act. HEK293 hcDAF-12 lit1-tk-luc reporter; % of Δ7-dafachronic acid response. activation, % at 6.8 µM. hit rate 61% among 3,400. AID 743032, 2013;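 active means mean activation across triplicate tests above the threshold derived from the earlier primary screen, cut at about 5.5% in these data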;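 further: 0% = DMSO only wells and 100% = 3 µM Δ7-dafachronic acid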
An asterisk follows results filed as active; / = no result shown.

SMILES	DAX1 inh-1	hcDAF-12 act	SMARCA2 act	ssDAF-12 act	DAX1 inh-2	hgDAF12 agonist	DAX1 inh confirm	SF1 mutant ctr	LXR ag	hcDAF12 conf	others
O=[N+]([O-])c1ccc(NCc2ccc(Cl)cc2)nc1	-1.2	-0.8	4.8	-1.8	-0.6	6.1	/	/	/	/
CC(/C=N/NC(=O)c1cccs1)=C\c1ccccc1	1.5	6.8*	2.4	1.4*	7.0*	16.3*	17.9*	7.8*	1.8	7.2*
Cc1sc2nc(SCC(=O)Nc3ccc(Cl)c(C(=O)O)c3)[nH]c(=O)c2c1C	0.8	5.3	8.8*	0.7	6.0*	17.1*	12.3*	9.5*	/	/	SMARCA2 conf=9.2*;VP16 Luc act=8.9*
Cc1ccc2nc(N3C(=O)C(O)=C(C(=O)c4ccco4)C3c3cccs3)sc2c1 (centres undefined)	1.1	9.1*	11.6*	0.8	5.3*	13.3*	5.9*	1.1	0.1	2.7	SMARCA2 conf=2.0;VP16 Luc act=10.3*
CCc1nc2c(OCc3ccccc3C(=O)OC)cccn2c1N(C)C(=O)c1cccs1	/	-2.4	-4.4	-1.9	-1.4	-1.8	/	/	/	/
O=C(N/N=C/c1ccsc1)c1ccc2c(c1)OCO2	1.7	0.8	0.8	0.0	0.8	6.7	/	/	/	/
CCCNC(=O)C1(C)CCCN(Cc2ccsc2)C1 (centres undefined)	/	-1.6	-3.3	-1.1	0.3	1.6	/	/	/	/
COCCCN(C(=O)C1=COCCO1)c1c(N)n(Cc2ccccc2)c(=O)[nH]c1=O	-0.2	-0.1	-6.4	-0.9	-1.2	2.4	/	/	/	/
CCOc1ccc(NC(=O)c2ccc3c(c2)OCCO3)cc1S(=O)(=O)N(CC)CC	0.9	-1.5	-2.4	-1.9	-2.4	-1.9	/	/	/	/
Cc1ccc(/C=N/Nc2nc3ccccc3s2)o1	1.4	21.3*	2.0	2.8*	6.2*	12.8*	15.8*	9.1*	1.9	20.5*
